Screening results from PubChem BioAssay.
Hits are enriched below; roughly 19% of the tested compounds scored in any of these assays.
HT1080 IDH1KD tx = toxicity to HT-1080 IDH1 knockdown cells (counter line) | HT-1080 IDH1 knockdown viability, ATP luminescence, 48 h | Potency, µM (titrated, usually from 46.1 µM), for the others: at the top dose activity, negative = toxicity, most hits filed as cytotoxic | 2% of 360,000 active | AID 686971;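 note: potency is the fitted concentration of half-maximal effect; 0% = DMSO wells and -100% = cell-free medium wells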
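% activity derives from luminescence (CellTiter-Glo), normalised to DMSO and no-cell wells. HT-1080-IDH1KD cells, 750/well, had 48 h compound exposure at 37 °C.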
ELG1 DNA repair = inhibitors of ELG1-dependent DNA repair in HEK293T cells; Potency, µM (titrated, usually from 46.1 µM), for inactives: at the highest dose activity change, negative = inhibition, most hits filed as inhibitors; HEK293T ELG1-luciferase reporter, luminescence, 16 h; DNA damage induced by 5-fluorouridine; 2.3% of 330,000 active; AID 504467; note: potency is the fitted concentration of half-maximal effect; nearly all actives have a fitted effect of over 55% in size
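Step one: seed 2,000 cells per well. Step two: pin-transfer compound or DMSO alongside 5-fluorouridine. Step three: incubate 16 hr, 37 °C, 5% CO2. Step four: add ONE-Glo, wait 30 min, read luminescence.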
TDP1 cell noCPT = qHTS for Inhibitors of human tyrosyl-DNA phosphodiesterase 1 (TDP1): qHTS in cells in absence of CPT; DT40 Tdp1-/- hTDP1 cells, no CPT, ATP luminescence, 48 h; Potency, µM (series often up to 46.2 µM), for inactives: at the highest dose activity change, negative = growth inhibition, hits mostly inhibitors; 15% of 420,000 active; AID 686978, 2013; note: potency is the fitted concentration of half-maximal effect; nearly all actives have a fitted effect of over 55% in size
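Chicken DT40 Tdp1-/- cells complemented with human TDP1, screened without camptothecin (DMSO vehicle only), 400 cells/well. Compounds pin-transferred, cells incubated at 37 °C for at least 48 hr. Growth read as ATP-dependent luminescence (CellTiter-Glo, 30 min at RT).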
HT1080NT lethal = kills 2HG-producing HT-1080-NT fibrosarcoma cells. 1.6% of 360,000 active. HT-1080-NT fibrosarcoma viability, CellTiter-Glo ATP luminescence, 48 h. Potency, µM (doses to about 46.1 µM), inactives show at the top dose activity, negative = less viability, hits mostly cytotoxic;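 note: NT is the 2HG producing partner of a matched IDH1 knockdown line; potency is the fitted concentration of half-maximal effect; 0% = DMSO-treated cells and -100% = media-only wells without cells; nearly all actives have a fitted effect of over 55% in size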
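HT-1080-NT; 750 cells/well; 5% FBS RPMI; 48 h compound, 37 degrees C; CellTiter-Glo luminescence; curve fitting and curve-class assignment.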
IL1B secr inh = inhibitors of inflammasome signaling (IL-1 beta secretion). THP-1 LPS/ATP IL-1B secretion, AlphaLISA, 16 h; active compounds read low. activity change, % at 57.5 µM. 4.7% of 360,000 active; in the data active = activity change below about -50%; inconclusive = mostly about -30% to -49%
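THP-1 cells pretreated 1 hr with compounds (up to 57.5 uM final), then stimulated with LPS (250 ng/mL final) plus ATP (1.25 mM final); secreted IL-1B measured by AlphaLISA after 16 hr, decreased signal indicating inhibition.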
DT40 TDP1 CPT = growth inhibition of DT40 Tdp1-/-;hTDP1 cells with camptothecin (screen for TDP1 inhibitors); chicken DT40 Tdp1-/-;hTDP1 cells + 20 nM CPT, ATP luminescence, 48 h; Potency, µM (series often up to 46.2 µM), for the others: top-dose activity change, negative = growth inhibition, hits mostly inhibitors; 12% of 420,000 active; note: potency is the fitted concentration of half-maximal effect; nearly all actives have a fitted effect of over 55% in size
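Cell growth measured by CellTiter-Glo luminescence after a minimum 48 h, 37 C compound exposure with 20 nM CPT in Tdp1-knockout DT40 cells stably expressing hTDP1, seeded 400/well; qHTS titration format.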
Numbers without * were called inactive; ? = inconclusive; / = no result given; [ ] = remark or other dose. Unless noted, calls come from the whole dose curve; as a rule, active = well fitted curve in the direction sought with a large enough effect; inconclusive = small, poorly fitted or top-dose-only effect, or another doubt; inactive = no such curve, though single readings can be large; an effect the other way counts as inactive or inconclusive. Unless noted, % is set by controls: 0 for no effect and ±100 for the full control effect.

SMILES	HT1080 IDH1KD tx	ELG1 DNA repair	TDP1 cell noCPT	HT1080NT lethal	IL1B secr inh	DT40 TDP1 CPT
Cc1cccc(NS(=O)(=O)c2cc(C(=O)OC(C)C(=O)NCc3ccc4c(c3)OCO4)ccc2C)c1 (centres undefined)	-15%	23µM*	16µM*	-11%	0	18µM*
Cn1nccc1C(=O)Nc1ccc(S(=O)(=O)N2CCCC2)cc1	-1%	-20%	-8%	-2%	13	-2%
CN1C/C(=C/c2ccsc2)C(=O)/C(=C/c2ccsc2)C1	?	?	13µM*	?	-94*	10µM*
CN1CCC(=NNc2ncnc3sc4c(c23)CCCC4)CC1	-12%	?	21µM*	-3%	-7	16µM*
CCOC(=O)N1CCC(n2c(SCC(=O)OCc3ccccc3)nc3ccsc3c2=O)CC1	-24%	23µM*	-22%	-4%	-7	-24%
CCCCNC(=O)C1CCC(CNS(=O)(=O)c2c(C)cc(C)cc2C)CC1 (centres undefined)	0%	-12%	?	-5%	-12	?
Cc1ccc(Cn2c(CNS(=O)(=O)c3c(C)cc(C)cc3C)nc3cccnc32)cc1	/	/	?	/	/	16µM*
COc1ccc(Cl)cc1NC(=O)Cn1c(=O)n(Cc2ccco2)c(=O)c2ccc(C(=O)NC3CCCC3)cc21	/	/	-11%	/	/	-8%
CCN(CC)CCN1CCN(c2cnc(C)cn2)CC1	18%	/	3%	25%	-9	-11%
Cc1cc(C)nc(NCCCc2ccccc2)n1	14%	7%	-1%	3%	-19	-21%
Cc1ccc2nc3c(cc(C(=O)NCc4ccco4)c(=N)n3C(C)C)c(=O)n2c1	/	/	-3%	/	/	-3%
COc1ccc(N(Cc2ccccc2)C(=O)c2ccccc2[N+](=O)[O-])cc1	-5%	?	9.2µM*	-10%	-17	?
CCN(C(=O)Cn1c(=O)n(Cc2ccc3c(c2)OCO3)c(=O)c2ccc(C(=O)NC3CCCCC3)cc21)c1cccc(C)c1	/	/	16µM*	/	/	15µM*
CCOc1ccc(CCN2CN(CC)CNC2=S)cc1OCC	1%	16%	21µM*	-4%	14	-18%
CS(=O)(=O)c1ccc(Cl)c(NC(=O)c2cc(S(=O)(=O)N3CCOCC3)ccc2N2CCCC2)c1	0%	1%	-17%	-13%	-20	-13%
O=C(c1cc(-c2ccncc2)nc2ccccc12)N1CCN(Cc2ccccc2)CC1	-4%	21µM*	21µM*	-6%	-60*	21µM*
O=C(Nc1ccccc1N1CCOCC1)c1cccc2ccccc12	0%	/	-18%	1%	-23	?
Cc1nc(-c2ccccc2)sc1-c1ccc(SCC(=O)Nc2cccc(C(F)(F)F)c2)nn1	/	/	-23%	/	/	?
COc1ccc(Nc2c(-c3ccc(Cl)cc3)nc3cnccn23)cc1OC	/	/	?	/	/	-3%
Fc1ccc(-c2nc3ccc(Br)cn3c2Cc2cccc(F)c2)cc1	-24%	/	?	-26%	36	-30%
COc1ccc2nc(N=Nc3ccc(O)c4ccccc34)sc2c1	5.8µM*	?	1.3µM*	7.3µM*	0	1.3µM*
Cc1c(C(=O)N2CC(C)OC(C)C2)[nH]c2ccc(Br)cc12 (centres undefined)	-24%	-2%	?	-12%	2	?
CCSc1ncc(Cl)c(C(=O)Nc2sc(C(C)=O)c(C)c2C(=O)OC)n1	/	/	7%	/	/	-14%
COc1ccc(C(=O)NCCNc2nc3cc(C)c(C)cc3cc2C)cc1	-7%	10%	?	-19%	0	1%
COCCNC(=S)N/N=C(\C)c1ccc(C)c([N+](=O)[O-])c1	-2%	-12%	1.5µM*	7%	-65*	1.3µM*
SMILES	HT1080 IDH1KD tx	ELG1 DNA repair	TDP1 cell noCPT	HT1080NT lethal	IL1B secr inh	DT40 TDP1 CPT
COC(=O)c1scc(-c2ccc(C)cc2)c1S(=O)(=O)Nc1cc(OC)c(OC)c(OC)c1	/	/	?	/	/	21µM*
Cc1ccc(-c2c(C(=O)N/N=C/C3CC=CCC3)nnn2-c2nonc2N)cc1 (centres undefined)	0%	?	?	1%	3	-3%
CN(C)/C=C(\C(=O)c1ccccc1)c1nnnn1-c1ccccc1	3%	-3%	-16%	1%	-6	10%
CC(C)Cc1ccc(CN2CCCC(NC(=O)CCN3CCCCC3=O)C2)cc1 (centres undefined)	-5%	7%	?	-15%	21	?
CSc1ncnc2c1ncn2CCCNCc1cccc2ccccc12	-12%	/	?	-12%	4	-17%
Cc1ccc2ncc(C)c(C)c2c1	/	/	-10%	/	/	-2%
O=C(NCCc1ccccc1)C1CCCN1S(=O)(=O)c1ccccc1 (centres undefined)	6%	1%	-11%	4%	21	11%
CN1CCN(C(=O)Cn2ncc3c4ccccc4n(Cc4ccc(Cl)cc4)c3c2=O)CC1	/	/	10µM*	/	/	23µM*
CC[C@@]1(c2ccccc2OC)C(=O)N(C(=O)OC)N1C(=O)OC	-12%	-11%	?	-27%	-87*	?
CC[C@H]1c2[nH]c3ccc(C(C)C)cc3c2[C@@H]2CCN3C(=O)CCC[C@H]1[C@H]23	2%	/	10µM*	4%	-13	10µM*
N#Cc1ccc(CN2CCC3(CC2)CCN(C(=O)c2cc(C(F)(F)F)cc(C(F)(F)F)c2)CC3)cc1	/	/	13µM*	/	/	23µM*
CC(=O)c1ccc(NC(=O)Cn2c(=O)nc(-c3ccccc3)c3ccccc32)cc1	/	/	-19%	/	/	5%
CN1CCN(C(c2ccccc2)c2ccccc2)CC1	-3%	2%	?	?	-14	?
COc1ccccc1-c1ccc2ncnc(NC3CCNCC3)c2c1	/	/	-29%	/	/	?
CC(C)c1ccccc1NC(=S)NN(Cc1ccccc1)c1ccccc1	-15%	3%	?	-29%	?	?
Cc1ccc(N2CC(C)Cn3c2nc2c3c(=O)n(CC(=O)OCc3ccccc3)c(=O)n2C)cc1C (centres undefined)	-3%	?	18µM*	0%	10	11µM*
O=C(Nc1ccc(S(=O)(=O)N2CCCC2)cc1)c1ccccc1	-5%	-12%	23µM*	-13%	-24	-28%
O=C(Nc1ccncc1)C1CCN(S(=O)(=O)c2c(Cl)cccc2Cl)CC1	1%	-10%	18µM*	-1%	21	?
COc1ccccc1-c1ccccc1C1=CC(=O)CC(C)(C)C1=O	4%	/	-27%	7%	3	-5%
CCCCn1nnnc1C1(C)CCC(=O)N1CCc1ccc(OC)c(OC)c1 (centres undefined)	8%	/	-20%	16%	3	-9%
